Screens: PubChem BioAssay, Fisher Drug Discovery Resource Center
Many of the other results were omitted from the sample, so hits are more common in it than they were.
mcGAS RapidFire: inhibitors of Mus musculus cyclic GMP-AMP synthase, initial high-throughput assay, cell-free, RapidFire MS; Q8C6L5; recombinant mouse cGAS, cGAMP by RapidFire MS; inhibition, % at 12.5 µM; 0.18% of 130,000 active;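 active = inhibition of cGAS enzyme activity at or above 60%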;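 note: enzyme stimulated by 45 bp dsDNA with ATP and GTP substrates; cGAMP share of summed cGAMP plus half ATP and half GTP signals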
Target sequence (Q8C6L5 whole entry, looked up): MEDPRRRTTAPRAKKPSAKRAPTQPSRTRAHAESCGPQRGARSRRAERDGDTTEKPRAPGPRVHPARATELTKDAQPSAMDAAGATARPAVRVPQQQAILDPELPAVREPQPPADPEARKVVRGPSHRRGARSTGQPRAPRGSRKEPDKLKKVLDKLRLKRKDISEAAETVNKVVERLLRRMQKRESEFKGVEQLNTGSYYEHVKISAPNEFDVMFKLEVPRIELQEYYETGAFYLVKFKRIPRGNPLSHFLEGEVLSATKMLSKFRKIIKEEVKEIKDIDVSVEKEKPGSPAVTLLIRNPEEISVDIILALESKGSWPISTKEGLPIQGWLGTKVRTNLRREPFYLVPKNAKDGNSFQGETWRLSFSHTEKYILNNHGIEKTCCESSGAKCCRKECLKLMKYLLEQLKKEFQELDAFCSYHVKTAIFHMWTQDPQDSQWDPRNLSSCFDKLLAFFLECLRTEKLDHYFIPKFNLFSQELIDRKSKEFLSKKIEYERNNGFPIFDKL
The depositor's hits bear a star; ! = a repeat was not active.

SMILES	mcGAS RapidFire
Cc1c(Cc2ccc(Cl)cc2)c(=O)n2c([nH]c3ccccc32)c1C#N	-2
CCOc1cc(-c2[nH]c(=S)[nH]c(=O)c2C#N)ccc1O	99*
CC(=C(C#N)C#N)c1ccc2c(c1)OCO2	-2
CCCc1noc(C(C)N2CCCN(C(=O)c3ccccc3Cl)CC2)n1 (stereo not given)	76*
CCCCCCCCCCCC[N+](C)(C)CCOc1ccccc1	9
Cc1cc(C)n(CC(=O)N=Nc2c(O)[nH]c3c(C)cccc23)n1	-7
COc1ccc2nc3cc(Cl)ccc3c(Nc3cc(CN4CCCC4)c(O)c(CN4CCCC4)c3)c2n1	33
N#CC(=Cc1ccc(O)c(O)c1)c1nnc2n1CCCCC2	-1
CC1CCCN(C(=O)c2ccc(Br)o2)C1 (stereo not given)	54
O=C(c1ccc(F)cc1)N1CCN(C(=O)c2cc(O)cs2)CC1	-6
CCOC(=O)C1(Cc2cccc(F)c2)CCN(Cc2ccncc2)CC1	-1
CC1=C(c2ccc(F)cc2)[N+](=O)C(C)(C)N1[O-]	-9
CCN1CC(C(=O)Nc2ccccc2C(C)C)CC1=O (stereo not given)	3
Cc1ccccc1CC1(CO)CCCN(C(=O)c2ccccc2N(C)C)C1 (stereo not given)	91*
CCn1c(=S)n(CN2Cc3c(OC)ccc(OC)c3C(O)C2)c2ccccc21 (stereo not given)	6
CCCN1CCC(CC(=O)N2CCn3cccc3C2CC)CC1 (stereo not given)	-7
O=C(c1ccccc1O)N1C[C@@H]2C3CCC(CC3)[C@@H]2C1	-8
CCOc1ccc(C(=O)c2nc3c(n2O)CCCCC3)cc1OCC	-3
CCn1c(C2CCCNC2)nn(Cc2cc(=O)n3cc(C)sc3n2)c1=O (stereo not given)	-6
Cc1ccc(-c2nc(C=Nc3cccc(C)c3)c(O)o2)cc1	-14
CCCCCCCCCCCCCCCC[N+](C)(C)C	98*!
O=C(Nc1ccc(Cl)c(Cl)c1)Nc1cc(C(F)(F)F)c[nH]c1=O	-4
CCSc1nnc2c(=O)[nH]c(=O)[nH]c2n1	84*
CCCCNC(=O)N1CCC2(CC1)N=CC1(CCCCC1)S2	0
COc1cc(C(=O)N2C(C(=O)NC(C)C)CSC2c2ccc(F)cc2)cc(OC)c1OC (stereo not given)	-1
SMILES	mcGAS RapidFire
C=C(C)C1CC=C(C)C(=NNC(=O)C(=O)NN=C2CC(C(=C)C)CC=C2C)C1 (stereo not given)	-6
O=C(c1ccco1)N1CCN(C(=O)c2ccc(Br)o2)CC1	-5
Cc1cc(O)c(C=O)c(O)c1C(=O)O	82*
O=C(c1ccc(N2CC(O)C2)nc1)N1CCCN(c2ncccn2)CC1	80*
O=C(C=CC1=Cc2cc(Cl)ccc2OC1)NS(=O)(=O)c1cccnc1	12
Cc1cc(C)c(C(=O)O)c(=O)[nH]1	-4
Cc1cccc(C(C(=O)NCCSc2nnc(C)s2)N(C)C)c1 (stereo not given)	-4
O=C(Nc1n[nH]c(=S)s1)c1ccco1	27
O=C(C1CC1)N1CCc2c(ncnc2NCC23CCCN2CCC3)C1	-2
COc1ccc(-n2c3c(c(=O)[nH]c2=O)C(NC(=O)CCc2ccccc2)(C(F)(F)F)C(=O)N3)cc1 (stereo not given)	-7
CNC(=O)c1c(NC(=O)c2cnc(C(C)C)nc2C)sc2c1CCCC2	-11
Cc1ccc(Cl)cc1N=Cc1nc(-c2cccc3ccccc23)oc1O	83*
N#CCCn1c(=O)n(CCC#N)c(=O)n(CCC#N)c1=O	-36
c1ccc(CCc2nn3c(C4COc5ccccc5O4)nnc3s2)cc1 (stereo not given)	54
CCN(CC)C(=O)CSc1nc2ccccc2c(=O)n1-c1cc(C)ccn1	-1
Cc1cc(Cl)ccc1N=Cc1nc(-c2ccccc2Br)oc1O	-13
CCCNC(=O)C1(C)CCN(Cc2cccc3c(OC)cc(C(=O)OCC)cc23)C1 (stereo not given)	3
CC(=O)c1ccc(NC(=O)CCNS(=O)(=O)c2ccc3c(c2)CCCC3)cc1	2
CC(=O)C(c1ccccc1)C1(O)C(=O)N(Cc2ccccc2)c2ccccc21 (stereo not given)	-21
Fc1cccc(NC2CCCN(Cc3cccn3-c3ncccn3)C2)c1 (stereo not given)	-1
C/C(=C1\C(=O)N(c2nc3ccccc3s2)N=C1C(F)(F)F)N1CCN(c2ccccc2)CC1	66*
S=c1[nH]nc(-c2ccccc2Cl)o1	-5
O=C(O)C12CCCC(Br)(CCC1)C2	2
COc1ccc(Cl)cc1Cn1cc(C(=O)NCc2cccc(C(F)(F)F)c2)sc1=O	-10
Cc1ccc(C(=O)c2nc3c(n2O)CCCCC3)cc1	90*
CC(C)(C)OC(=O)Nc1ccsc1Br	66*!
S=c1[nH]nc2c3ccccc3ncn12	87*
